This excerpt belongs to a sample that is enriched for hits.
PKM2 inh – inhibitors of human pyruvate kinase M2; purified PKM2, ATP generation, Kinase-Glo luminescence; Potency, µM (series often up to 57.5 µM), actives largely listed as inhibitors; 0.058% of 260,000 active; AID 1634; active = well fitted inhibition curve with a large enough effect; note: nearly all actives have a fitted effect of over 60% in size
Target sequence (P14618 whole entry, looked up): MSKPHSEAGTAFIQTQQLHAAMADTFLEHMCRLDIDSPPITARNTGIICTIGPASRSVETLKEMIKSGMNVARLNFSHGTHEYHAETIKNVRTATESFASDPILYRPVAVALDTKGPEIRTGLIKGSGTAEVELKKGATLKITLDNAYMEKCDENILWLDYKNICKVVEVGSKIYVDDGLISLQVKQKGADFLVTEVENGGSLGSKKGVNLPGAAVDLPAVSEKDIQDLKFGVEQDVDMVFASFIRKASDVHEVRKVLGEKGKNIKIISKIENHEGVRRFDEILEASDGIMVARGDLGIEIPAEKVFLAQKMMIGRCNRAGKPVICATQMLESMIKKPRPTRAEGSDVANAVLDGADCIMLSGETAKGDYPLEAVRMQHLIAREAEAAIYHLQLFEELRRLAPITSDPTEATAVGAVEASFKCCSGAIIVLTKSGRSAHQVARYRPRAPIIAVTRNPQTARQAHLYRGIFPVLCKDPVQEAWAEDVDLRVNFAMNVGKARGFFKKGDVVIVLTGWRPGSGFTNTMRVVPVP
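Enzyme run at intermediate activity with final 0.1 mM ADP, 0.5 mM PEP (50 mM imidazole pH7.2, 50 mM KCl, 7 mM MgCl2), incubated 1 h at r.t. ATP formed read by Kinase-Glo luminescence, normalized to no-enzyme (full inhibition) and uninhibited wells.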
Each line names hits and unclear results; the compound was inactive in the other large screens.

O=C(NCCc1nc2ccc(Cl)cc2[nH]1)C1CCC(=O)N(Cc2cccc(F)c2)C1 (stereo not given)	none
CC(=O)N(c1nnc(-c2cccc(C)c2)s1)C1CCCC1	none
O=[N+]([O-])c1ccc(-n2nnnc2-c2ccccc2)cc1	none
O=C1C=CC(=O)N1c1ccc(OC(F)F)cc1	none
O=C(c1ccc(S(=O)(=O)c2cccc(Cl)c2)c([N+](=O)[O-])c1)N1CCN(Cc2ccccc2)CC1	none
COc1cc(C(=O)NCCCNc2ccc([N+](=O)[O-])cc2)cc(OC)c1OC	none
Cc1c(CCC(=O)NC2CC2)c(=O)oc2cc(O)ccc12	none
COc1ccc(C(=O)Nc2c(C)cc(C)cc2C)cc1OC	none
COc1ccc(S(=O)(=O)N2CCN(C(=O)C3CCCO3)CC2)cc1 (stereo not given)	none
Cc1cccc(NC(=O)c2onc3c2CCCC3)n1	PKM2 inh 13µM
Cc1ccc(C(=O)O/N=C(\N)c2ccccn2)cc1	PKM2 inh 5.62µM
Cc1ccc(/C(N)=N/OC(=O)Cc2cccc3ccccc23)cc1	none
COC(=O)Cc1ccc(NC(=S)Nc2ccccn2)cc1	none
Cc1ccc(C(=O)O/N=C(\N)c2nonc2N)cc1	PKM2 inh 12.6µM
COc1cc(/C=N/NC(=O)C2c3ccccc3Oc3ccccc32)ccc1O	none
OC(CNCCCCNCC(O)C(F)(F)F)C(F)(F)F (stereo not given)	none
Cc1ccc(C(=O)COc2nc(C)nc3ccccc23)cc1	none
Fc1ccccc1-c1nc2ccccc2[nH]1	PKM2 inh 32µM
CCN1C(=O)N/C(=C/c2ccc(C)o2)C1=O	none
O=C(NCc1cccs1)C1CCN(S(=O)(=O)c2ccccc2F)CC1	none
CC(C)CN(C(=O)CSc1nnnn1-c1ccccc1)c1c(N)n(CC(C)C)c(=O)[nH]c1=O	none
Cc1cccc(NC(=O)c2cc([N+](=O)[O-])ccc2NCC2CCCO2)n1 (stereo not given)	none
Cc1occc1C(=O)N/N=C/c1ccc(N(C)C)cc1	PKM2 inh 14µM
Cc1cccc(NS(=O)(=O)c2ccc3oc(=O)ccc3c2)c1C	none
O=C(NCCN1C(=O)S/C(=C\c2cccs2)C1=O)c1ccc(=O)[nH]c1	none
O=C(CCCl)N(Cc1nc2ccccc2c(=O)[nH]1)Cc1cccs1	none
COc1c(O)c(O)cc2c1oc1c3cc(C)ccc3oc(=O)c21	none
Cc1cccc(C)c1NC(=O)C1CCCN1S(=O)(=O)c1ccc2c(c1)n(C)c(=O)c(=O)n2C (stereo not given)	none
CN(C)S(=O)(=O)c1cccc(NC(=O)CSc2cccc3cccnc23)c1	none
C(=C\c1nc2ccccc2[nH]1)/c1ccccc1	PKM2 inh 14.1µM
CN(C)c1ccc(/C=N/NC(=O)c2ccccc2O)o1	none
Cc1nc2ccc(N=NN(C)C)cc2[nH]1	none
COc1cccc(CNc2nc3ccccc3n2C(C)C)c1O	none
COc1ccc(N2Cc3ccccc3C2=O)cc1	PKM2 inh 14µM
COC(=O)c1c(N2C(=O)CC(Sc3ccccc3C(=O)O)C2=O)sc2c1CCCC2 (stereo not given)	none
C/C(=N/NC(=O)c1cccs1)c1c(C)[nH]n(-c2nc3ccccc3s2)c1=O	PKM2 inh 14.1µM
COc1cc(/C=N/Nc2nn3cnnc3c3ccccc23)ccc1O	PKM2 inh 25.1µM
COc1cc([N+](=O)[O-])ccc1NC(=O)COC(=O)c1ccc(NC(N)=O)cc1	none
CS/C(N)=N/S(=O)(=O)c1ccc(NC(C)=O)cc1	none
COc1cc2c(cc1OC)CN(C(=O)c1ccc3[nH]c(C)c(C)c3c1)CC2	none
O=C(O)c1ccc(OCCOc2ccccc2)cc1	none
Cc1ccc2nc(C)cc(C(=O)N3CCCC(CO)(Cc4ccccc4C)C3)c2c1 (stereo not given)	none
C/C(=N\NC(=O)C1CCCN(S(=O)(=O)c2ccccc2)C1)c1ccccn1 (stereo not given)	none
CCOc1ccccc1NC(=S)N1CCN(c2ccccc2F)CC1	none
O=C(c1ccco1)N(CCO)Cc1cc2cc3c(cc2[nH]c1=O)OCO3	none
c1ccc2c(SCc3cn4ccccc4n3)nncc2c1	none
COCCCNC(=S)N/N=C/c1ccc(O)cc1	none
Cc1ccc(OCCN2C(=O)S/C(=C\c3ccc(C)o3)C2=O)cc1	none
COc1ccc(NC(=O)c2ccccn2)cc1	PKM2 inh 14.1µM
O=C(NCc1cccc(Cl)c1)N1CCN(S(=O)(=O)c2ccccc2F)CC1	none
Oc1cc2c(cc1CN1CCc3ccccc3C1)OCO2	none
Cc1noc(C)c1COc1cccc(C(=O)Oc2ccc3c(c2)OCO3)c1	none
COc1ccc(-c2nc3oc4cc(OC)ccc4c(=O)c3c(=O)n2Cc2ccco2)cc1	none
COc1ccc(-c2cc3nc(C)cc(N)n3n2)cc1	PKM2 inh 14µM
Cc1ccc2nc(-c3ccccn3)[nH]c2c1	PKM2 inh 15.8µM
O=C(O)COc1ccc(F)cc1Br	none
Cn1c2ccccc2c2nnc(SCC(=O)Nc3cccc(O)c3)nc21	none
Cc1ccc(S(=O)(=O)Nc2cc(C)c(O)c(Sc3n[nH]c(C)n3)c2)cc1	none
O=C(O)C1Nc2c(O)cc(Cl)c([N+](=O)[O-])c2C2C=CCC12 (stereo not given)	none
COc1ccc(NC(=O)/C(Cl)=C(/Cl)S(=O)Cc2ccccc2Cl)cn1 (stereo not given)	none
COc1cccc(CNC(=O)C2CCN(S(=O)(=O)c3ccc(Br)s3)CC2)c1	none
Cc1ccc(/C=C2/NC(=O)N(c3ccccc3)C2=O)o1	none
COc1ccc(-n2c(=S)[nH]c3ncccc3c2=O)cc1	none
Cc1nnc(SCc2ccccc2CSc2nnc(C)s2)s1	none
Cc1ccc(NC(=O)CSc2nc3ccccc3nc2N2CCCC2)cc1	none
CCOc1ccc(CC(=O)NNC(=S)NCCc2ccccc2)cc1	none
Cc1ccc(OCc2nnc(SC(C)C(=O)O)n2-c2ccccc2)cc1 (stereo not given)	none
CCOC(=O)/C=C1\SCC(=O)N1CC(=O)Nc1cccc(F)c1	none
Cc1ccc(CNC(=O)C2(CC(C)C)C=CCN2C(=O)c2ccccc2)o1 (stereo not given)	none
CC(=O)c1c(C)[nH]c(C(=O)Nc2cccc(S(=O)(=O)N(C)c3ccccc3)c2)c1C	none
CC(=O)c1c(C)[nH]c(C(=O)N(C)C(c2ccccc2)c2ccccc2)c1C	none
CC(C)(C)NC(=O)C(c1ccncc1)N(Cc1ccc(F)cc1)C(=O)c1ccc(-c2ccccc2)[nH]1 (stereo not given)	none
COc1ccc(CC(=O)N/N=C/c2ccc(-c3cccc(C(=O)O)c3)o2)cc1OC	none
CCOc1ccc(C(=O)Nc2cc(C)ccn2)cc1	PKM2 inh 14µM
Cc1ccsc1/C=C1\CCc2ccccc2C1=O	PKM2 inh 25.1µM
O=C(CCc1ccccc1)N1CCN(S(=O)(=O)c2cccs2)CC1	none
CCN(CC)CCn1c(C)nc2ccccc21	none
Cc1cc(C)c2nc(NNC(=O)c3cc(=O)c4ccccc4o3)sc2c1	none
Cc1cc(NC(=O)CSc2ccc(-c3ccc(F)cc3)nn2)no1	none
Cc1ccc(-c2nn(-c3ccccc3)cc2C=O)o1	none
Cc1cc(NC(=O)CSc2nc3c(cc2C#N)CCC3)no1	none
O=c1c2ccccc2nc(-c2ccco2)n1/N=C/c1ccccc1O	none
COc1ccc2nc(/N=C/c3c(C)[nH]n(-c4ccc(C)cc4)c3=O)sc2c1	PKM2 inh 14.1µM
Cc1nc2ccc(C(=O)NCc3ccc4c(c3)OCO4)cc2s1	none
